Screening data from PubChem.
Shown is part of a subset that was picked to be rich in hits.
MARV entry inh = Marburg virus entry inhibition. Marburg virus pseudotyped entry inhibition, cell reporter. Potency, µM (titrated, usually from 37.8 µM), actives largely listed as inhibitors. actives 1.8% (n = 300,000); calls by dose curve; tested in HEK293 cells
Lassa entry inh = Lassa virus entry inhibition | actives 1.2% (n = 300,000) | Potency, µM (titrated, usually from 37.9 µM), usual class: inhibitors | AID 540256 | Lassa virus pseudotype entry inhibition, cell reporter; calls by dose curve; tested in HEK293 cells; also: nearly all actives have a fitted effect of over 50% in size
Vaccinia mCherry = vaccinia inhibition (mCherry reporter) | Vaccinia virus mCherry reporter infection, fluorescence | AID 720579 | actives 0.63% (n = 310,000) | Potency, µM (highest dose often 36.5 µM), actives largely listed as inhibitors; calls by dose curve; tested in A549 cells; also: nearly all actives have a fitted effect of over 35% in size
Shiga toxin inh = blocks Shiga toxin action in Vero cells. Vero cells, Shiga toxin protein synthesis inhibition reporter. inhibition, % at 38.7 µM. actives 9.2% (n = 290,000). AID 2315; in the data active = inhibition mostly above about 28%, no sharp cut-off; inactive = mostly below about 43%
CHX counter = affects cycloheximide protein synthesis inhibition readout, counter-screen | cell reporter, cycloheximide protein synthesis inhibition counterscreen | max response, % | actives 12% (n = 300,000); in the data active = max response mostly above about 13%, no sharp cut-off; inactive = mostly below about 14%; also: read at 38.3 µM for the half of the compounds with a filed dose
Vaccinia Venus = inhibitors of vaccinia virus (Venus reporter); Vaccinia virus Venus reporter expression, fluorescence; Potency, µM (highest dose often 36.5 µM), usual class: inhibitors; actives 0.46% (n = 330,000); AID 720580; calls by dose curve; tested in A549 cells; also: nearly all actives have a fitted effect of over 30% in size
Of the large screens only hits and unclear results are named; the others gave an inactive call.

O=C(N/N=C/c1ccccc1F)NC1CCCCC1	Shiga toxin inh 33, CHX counter 18
Cc1ccc(O)c(NC(=O)c2cc(-c3ccc4c(c3)OCO4)on2)c1	none (no result: Shiga toxin inh, CHX counter)
COc1ccc(-c2cn3ccccc3n2)cc1	CHX counter 31 (no result: MARV entry inh, Lassa entry inh, Vaccinia mCherry, Vaccinia Venus)
COc1ccc(S(=O)(=O)Nc2cccc3c2O[C@H](CN(C)C(=O)Nc2c(C)noc2C)[C@@H](C)CN([C@H](C)CO)C3=O)cc1	none (no result: MARV entry inh, Lassa entry inh, Shiga toxin inh, CHX counter)
O=c1oc(-c2ccccc2)nc2sc3c(c12)CCC3	Lassa entry inh inconclusive, Shiga toxin inh 69.8, CHX counter 69.6 (no result: Vaccinia mCherry, Vaccinia Venus)
Cc1cccc(C)c1-n1ncc(C(=O)N2CCN(c3ccccn3)CC2)c1C1CCN(C(=O)OC(C)(C)C)CC1	Lassa entry inh inconclusive (no result: MARV entry inh, Shiga toxin inh, CHX counter)
COc1ccc(CCn2c(C)cc(C(=O)COC(=O)c3ccc(O)cc3O)c2C)cc1	Vaccinia mCherry inconclusive (no result: MARV entry inh, Lassa entry inh, Shiga toxin inh, CHX counter)
COc1ccc(-c2nc3c(n2O)CCc2c-3no[n+]2[O-])cc1	CHX counter 13 (no result: MARV entry inh, Lassa entry inh)
Cc1cc(-n2c(C)nc3ccccc3c2=O)ccc1NC(=O)c1cccc([N+](=O)[O-])c1	none (no result: MARV entry inh, Shiga toxin inh, CHX counter)
CCCCC(=O)c1ccc(O)cc1O	none (no result: Shiga toxin inh, CHX counter)
O=C(Nc1cnc2sc3c(n2c1=O)CCCC3)c1ccc(F)cc1	Lassa entry inh inconclusive, Shiga toxin inh 44.0, CHX counter 25.4 (no result: Vaccinia mCherry)
C[C@@H]1COC(=O)[C@@H](Cc2ccc(F)cc2)C/C=C\C[C@@H](CC(=O)NCCO)C(=O)N1	none (no result: MARV entry inh, Lassa entry inh, Shiga toxin inh, CHX counter)
COc1cccc(-c2ccc(SCc3ccccn3)nn2)c1	MARV entry inh inconclusive, Lassa entry inh inconclusive, Shiga toxin inh 77, CHX counter 42
CCCC(=O)NC(NC(=S)Nc1ccc(N=Nc2ccccc2)cc1)C(Cl)(Cl)Cl (configuration not stated)	MARV entry inh inconclusive, Lassa entry inh inconclusive, Shiga toxin inh 39.4, CHX counter 34.6, Vaccinia Venus inconclusive
Cc1cnc(SCC2CCCO2)nc1C1CCCN(Cc2nc(-c3ccccc3)cs2)C1 (configuration not stated)	none (no result: MARV entry inh, Lassa entry inh, Shiga toxin inh, CHX counter)
CC(=O)N(C)c1ccc(NS(=O)(=O)Cc2ccccc2)cc1	Shiga toxin inh 63, CHX counter 27 (no result: Vaccinia mCherry, Vaccinia Venus)
Cc1cc(NC(=O)C(C)SCC(=O)Nc2ccc(SC(F)F)cc2)no1 (configuration not stated)	none
O=C1CC(c2ccc(Cl)c([N+](=O)[O-])c2)c2ccc3ccccc3c2N1 (configuration not stated)	MARV entry inh inconclusive, Lassa entry inh inconclusive, Vaccinia mCherry 11µM, Vaccinia Venus inconclusive
Cc1nc2ccc(NC(=O)CSc3nnc(C)s3)cc2[nH]1	none
CCOC(=O)c1ccc(NS(=O)(=O)c2ccc3c(c2)CCN3C(=O)CC)cc1	MARV entry inh inconclusive (no result: Shiga toxin inh, CHX counter)
COC(=O)C1=C(Nc2ccccc2NC(=O)c2ccccc2C(=O)O)CSC1	Shiga toxin inh 103, CHX counter 56 (no result: MARV entry inh, Lassa entry inh, Vaccinia mCherry, Vaccinia Venus)
Cc1c(C(=O)N2CCCC2)oc2c1-c1nn(CC(=O)NCc3cccc(Br)c3)cc1CC2	Lassa entry inh inconclusive (no result: MARV entry inh, Shiga toxin inh, CHX counter)
Cc1sc2nc(-c3ccccc3)oc(=O)c2c1C	MARV entry inh inconclusive, Lassa entry inh inconclusive, Shiga toxin inh 113.4, CHX counter 66.1
CCOC(=O)c1c(C)nc2sc(C(N)=O)c(N)c2c1-c1ccccc1	Vaccinia Venus inconclusive (no result: Vaccinia mCherry)
Cn1c(=O)[nH]c(=O)c2c1nc(N1CCCCC1)n2C/C=N/Nc1ccc(C(=O)O)cc1	CHX counter 62 (no result: MARV entry inh, Lassa entry inh)
CC1CCC(C(C)C)C(OCC(O)CN2CCN(Cc3ccccc3)CC2)C1 (configuration not stated)	MARV entry inh inconclusive, Lassa entry inh 8.9µM, Vaccinia Venus inconclusive (no result: Vaccinia mCherry)
COc1cc2c(cc1OC)CN(C(=O)Nc1ccccc1)CC2	MARV entry inh inconclusive
Cc1ccc(/C=C/C(=O)CCC(=O)O)cc1	Shiga toxin inh 64, CHX counter 35
Cc1ccc(NC(=O)c2ccc(-n3cccn3)c([N+](=O)[O-])c2)cc1	CHX counter 20.6 (no result: Vaccinia mCherry, Vaccinia Venus)
O=C(NN=C1C2CC3CC(C2)CC1C3)c1cccs1	Shiga toxin inh 73.1, CHX counter 48.3
CCOC(=O)C1=C(C)NC(=S)NC1c1ccc(-c2ccc(Cl)cc2)o1 (configuration not stated)	MARV entry inh 13µM
CC(=O)Nc1ccc2c(c1)C(=O)c1ccccc1C2=O	Shiga toxin inh 84, CHX counter 51
Cc1cccc(NC(=O)C(=O)NCCCc2ccccc2)c1	MARV entry inh inconclusive, Shiga toxin inh 50.6, CHX counter 49.6 (no result: Vaccinia mCherry, Vaccinia Venus)
Cc1nn(-c2ccccc2)c(Cl)c1/C=N/Nc1ccc(Cl)c(C(=O)O)c1	MARV entry inh 2µM, Lassa entry inh inconclusive, Shiga toxin inh 98, CHX counter 87
CC/C(=N\Nc1nncc2ccccc12)c1ccc(F)cc1	MARV entry inh inconclusive, Lassa entry inh inconclusive, Vaccinia mCherry inconclusive, Shiga toxin inh 71, CHX counter 47
C/C=C(/C)C(=O)O[C@H]1C(C)=C2C([C@@H]1OC(=O)CCCCCCC)[C@@](C)(OC(C)=O)C[C@@H](OC(=O)CCC)[C@@]1(O)[C@H]2OC(=O)[C@@]1(C)O (some centres not stated)	MARV entry inh 0.71µM (no result: Lassa entry inh, Vaccinia mCherry, Shiga toxin inh, CHX counter, Vaccinia Venus)
CCC(C)(C)c1ccc(OCC(=O)Nc2ccncc2)cc1	MARV entry inh inconclusive
CCOC(=O)C1=CN(CCc2cn(Cc3ccccc3)nn2)C(=O)NC1c1ccccc1 (configuration not stated)	none (no result: Lassa entry inh, Vaccinia mCherry, Shiga toxin inh, CHX counter, Vaccinia Venus)
COc1cccc(C(=O)NCCSCc2c(F)cccc2Cl)c1	CHX counter 22 (no result: Shiga toxin inh)
C=C(/C=C/c1ccc(N(C)C)cc1)c1nc2ccccc2s1	none (no result: MARV entry inh, Lassa entry inh, Shiga toxin inh, CHX counter)
Cc1nn2c(=O)c(NC(=O)c3ccc(F)cc3)cnc2s1	none
Cc1ccc(C2C(/C=C3/SC(=S)NC3=O)=C(c3cccs3)Oc3ccccc32)cc1 (configuration not stated)	MARV entry inh inconclusive, Lassa entry inh inconclusive
CC(C)OP(=O)(OC(C)C)C(NC(=O)c1ccc(Br)cc1)c1ccccc1 (configuration not stated)	MARV entry inh inconclusive (no result: Vaccinia mCherry, Vaccinia Venus)
CC1=C(C(=O)OCCNC(=O)c2ccccc2O)C(c2ccccc2[N+](=O)[O-])C(C(=O)OCC2CCCO2)=C(C)N1 (configuration not stated)	MARV entry inh inconclusive, Lassa entry inh 10µM, Vaccinia Venus inconclusive
COc1ccc(/C(C)=N/NC(=O)C2C3CCCCC32)c(OC)c1 (configuration not stated)	Shiga toxin inh 41
COc1ccnc(Oc2ccc(Cl)cc2)c1C#N	none
Nc1ccn(C2CCCCO2)c(=O)n1 (configuration not stated)	none (no result: Shiga toxin inh, CHX counter)
O=C(O)C1=C[C@@H](c2ccc(Br)cc2)C[C@@H](OCc2ccc(CO)cc2)O1	none (no result: MARV entry inh, Lassa entry inh)
CCOc1ccc(NC(=O)Cn2c(=O)n(CC(=O)NCCc3ccccc3)c(=O)c3sccc32)cc1	none (no result: Shiga toxin inh, CHX counter)
Fc1ccccc1CSc1nc2ncc(Br)cc2[nH]1	Lassa entry inh inconclusive, CHX counter 22, Vaccinia Venus inconclusive (no result: Vaccinia mCherry)
NNC(=O)c1ccc2nc(-c3ccc(Br)cc3)cn2c1	MARV entry inh inconclusive, Lassa entry inh inconclusive, CHX counter 30
CC(C)(C)OC1NS(=O)(=O)OCC1NCOC(Cl)(Cl)Cl (configuration not stated)	none (no result: MARV entry inh, Lassa entry inh)
